Data: PMC4552634, “A New Set of Chemical Starting Points with Plasmodium falciparum Transmission-Blocking Potential for Antimalarial Drug Discovery” (PLoS ONE, 2015)
Read-outs that look alike come from different tables or passages of the source. In all, about 13,000 compounds went through this assay and about 3,200 (25%) showed an effect of 50% or more. The list shows a part of the results.

System: P. falciparum stage V gametocytes
Design: BacTiter-Glo ATP luminescence viability of purified stage V gametocytes in 384-well plates, per cent inhibition versus DMSO
Settings: 48 h, 5 µM, inhibitor

CN(C(=O)c1cc2c(-c3cncnc3)cccc2[nH]1)c1ccccc1 [TCMDC-134637]
% Inhibition: 36.22%

Cc1cnc(Nc2cccnc2)nc1Nc1ccccc1C(=O)NC(C)C [TCMDC-134207]
% Inhibition: 8.943%

O=C(NC1CCN(CCN2CCC(c3cn(CCO)c4ccccc34)CC2)CC1)c1ccc(-c2ccc(C(F)(F)F)cc2)cc1 [TCMDC-138871]
% Inhibition: 111.6%

COc1cc(CNCCCCCCNCc2cc(OC)cc3ccccc23)c2ccccc2c1 [TCMDC-137823]
% Inhibition: 16.43%

COc1ccc(CNC2Cc3ccccc3C2)cc1-c1ccc(S(=O)(=O)NCCN2CCCC2)c(F)c1 [TCMDC-132266]
% Inhibition: 84.74%

CN(C)CC1c2[nH]c3ccccc3c2CCN1C(=O)Nc1ccc(Cl)c(Cl)c1 (stereo not drawn) [TCMDC-139004]
% Inhibition: 3.866%

CC(C)C1C(O)=C(c2ccc3ccccc3c2)C(=O)N1Cc1ccsc1 (stereo not drawn) [TCMDC-141810]
% Inhibition: 16.73%

COc1ccc2nc3cc(Cl)ccc3c(NCCCCNc3c4ccc(Cl)cc4nc4ccc(OC)cc34)c2c1 [TCMDC-138218]
% Inhibition: 112.4%

COc1ccc2nccc([C@@H](O)CN3CCC(NC(=O)/C=C/c4cccc(C)c4)CC3)c2c1 [TCMDC-141114]
% Inhibition: -1.317%

COc1ccc2nc(-c3ccccc3)cc(NCCN(C)C)c2c1 [TCMDC-123487]
% Inhibition: -6.807%

CCN(CC)CCCCOc1ccc2c(c1)C(=O)c1cc(OCCCCN(CC)CC)ccc1-2 [TCMDC-124163]
% Inhibition: 88.71%

Cc1cc(OCC2CCCO2)c2cc(NC(=O)C(=O)Nc3ccc4nc(C)cc(OCC5CCCO5)c4c3)ccc2n1 (stereo not drawn) [TCMDC-139970]
% Inhibition: -0.178%

N#Cc1cnc(Nc2ccc(Oc3ccccc3)cc2)nc1Nc1cccc(S(N)(=O)=O)c1 [TCMDC-138613]
% Inhibition: -50.28%

Nc1ncc(-c2ccc3[nH]ccc3c2)c2ccc(-c3ccncc3)cc12 [TCMDC-133396]
% Inhibition: 22.16%

O=C(Nc1cccc(-c2ccc(-c3nc4ccc(F)cc4[nH]3)cc2)c1)c1ccoc1 [TCMDC-136843]
% Inhibition: -15.37%

Cc1ccc([N+](=O)[O-])cc1NC(=O)N(CC(O)c1ccccc1)C1CCCCC1 (stereo not drawn) [TCMDC-123672]
% Inhibition: 2.226%

CC(C)c1ccc(Nc2nc(NCCc3cnc[nH]3)nc(NCc3ccccc3)n2)cc1 [TCMDC-139741]
% Inhibition: -6.505%

COc1cc(NCC(O)CNc2cc(OC)c3ccccc3n2)nc2ccccc12 [TCMDC-139360]
% Inhibition: 55.11%

Cn1cccc1C(=O)C(=O)Nc1ccc(-c2ccc(-c3nc4ccc(F)cc4[nH]3)cc2)cc1 [TCMDC-136780]
% Inhibition: -3.552%

CCN1CCC(N(Cc2ccc(-c3ccc(C(F)(F)F)cc3)cc2)C(=O)Cn2c(SCc3cccc(F)c3F)cc(=O)c3ccccc32)C1 (stereo not drawn) [TCMDC-141301]
% Inhibition: 106.2%

Cc1cc(C)cc(OCC(O)CN(Cc2cc(Cl)cc(Cl)c2)C(=O)Nc2ccccc2Cl)c1 (stereo not drawn) [TCMDC-141476]
% Inhibition: 13.96%

CN1CCN(c2ccnc3ccc(NC(=O)Nc4ccc(-c5ccncc5)c(C#N)c4)cc23)CC1 [TCMDC-139268]
% Inhibition: 80.15%

CC1(C)C=C(c2ccncc2)c2cc(Cl)ccc2O1 [TCMDC-131771]
% Inhibition: -9.955%

COc1ccc(NC(=O)N2CCCN(CCCCCNC(=O)/C=C/c3ccc(C(F)(F)F)cc3)CC2)cc1Cl [TCMDC-136109]
% Inhibition: -28.75%

NC1(C(=O)O)Cc2ccc(Cl)cc2C1 (stereo not drawn) [TCMDC-131768]
% Inhibition: 8.887%

COC(=O)c1cccc(CNCc2ccc(-c3ccc(-c4nc5cc(C(F)(F)F)ccc5[nH]4)cc3)cc2)c1.O=C(O)C(F)(F)F [TCMDC-132954]
% Inhibition: -38.93%

CN1CCN(c2ccnc3ccc(NC(=O)N(C)c4ccc(Cl)c(Cl)c4)cc23)CC1 [TCMDC-139453]
% Inhibition: 8.724%

O=C(c1cc(-c2ccco2)[nH]n1)N1CCN(S(=O)(=O)c2ccc(Br)cc2)CC1 [TCMDC-124699]
% Inhibition: -28.22%

O=C(Nc1cccc(CN2CCN(C(=O)c3cccc(Cl)c3)CC2)c1)c1ccco1 [TCMDC-136322]
% Inhibition: -11.21%

O=C(/C=C/c1ccc(Cl)c(Cl)c1)NCCCCCN1CCCC(CNC(=O)c2sc3ccccc3c2Cl)C1 (stereo not drawn) [TCMDC-139583]
% Inhibition: 81.46%

Oc1cccc(-c2nc3cc(C4=NC5CCCCC5N4)ccc3[nH]2)c1 (stereo not drawn) [TCMDC-137219]
% Inhibition (% Inhibition): -17.08%

Cc1ccc(CNc2ccc3ncc(-c4cccc(C(=O)NCCN(C)C)c4)n3n2)c(C)c1 [TCMDC-136684]
% Inhibition: 104.7%

COc1c(C2CCN(CCCCNC(=O)c3ccc(-c4ccc(NC(=O)C(F)(F)F)cc4)cc3)CC2)ccc2c1CCCC2 [TCMDC-134380]
% Inhibition: 96.81%

CCOC(=O)c1ccc(NC(=O)N[C@@H](Cc2ccccc2)C(=O)NC2CCN(Cc3ccc(O)c(OC)c3)C2)cc1 (stereo partly drawn) [TCMDC-140503]
% Inhibition: -11.63%

CCn1c(=O)c(C(=O)Nc2cc(Cl)c(OC)cc2OC)nc2ccccc21 [TCMDC-125064]
% Inhibition: -72.41%

Fc1ccccc1CNc1ncc(-c2ccsc2)c(-c2nccs2)n1 [TCMDC-125366]
% Inhibition: 77.55%

O=C(NOCCCCOc1ccc(Cl)c(Cl)c1)c1ccccc1 [TCMDC-131761]
% Inhibition: -3.28%

CCCN1CCN(Cc2ccc(-c3ccc(-c4nc5ccccc5[nH]4)s3)cc2)CC1 [TCMDC-136767]
% Inhibition: -1.011%

COc1cc(C)nc2ccc(NC(=O)c3ccc(C(=O)Nc4ccc5nc(C)cc(OC)c5c4)cc3)cc12 [TCMDC-139502]
% Inhibition: 14.93%

CC(C)CNCc1ccc(-c2cccc(CN(CCN(C)C)C(=O)NCCc3ccccc3)c2)cc1 [TCMDC-140621]
% Inhibition: 102.2%

CCN(c1ccc(O)c(CN2CCCCC2)c1)c1ccc([N+](=O)[O-])cn1 [TCMDC-138001]
% Inhibition: 10.77%

NC(N)=Nc1nc(-c2cccc(NC(=O)NCc3cccc4ccccc34)c2)cs1 [TCMDC-139552]
% Inhibition: 11.54%

C#CCOc1ccccc1CN1CCC(N2CCc3cc(NC(=O)c4cc(C)on4)ccc32)C1 (stereo not drawn) [TCMDC-135075]
% Inhibition: -4.764%

COc1cc(C(=O)Nc2nc3ccccc3[nH]2)ccc1OCC(=O)Nc1cccc(C(F)(F)F)c1 [TCMDC-125460]
% Inhibition: 11.63%

CC(C)(CNC(=O)/C=C/c1ccc(Cl)c(Cl)c1)CNc1cc(=O)c2ccccc2[nH]1 [TCMDC-139404]
% Inhibition: -42.09%

Cc1cc(C2CCN(CCCCNC(=O)c3ccc(-c4ccc(C(F)(F)F)cc4)cc3)CC2)c(C)cc1OCCO [TCMDC-138798]
% Inhibition: -10.99%

CCCCCCCNC(=O)NCC1CCCN(CCCCCNC(=O)/C=C/c2ccc(Cl)c(Cl)c2)C1 (stereo not drawn) [TCMDC-139518]
% Inhibition: 11.83%

C[C@@H](CC1CCCCC1)OC(=O)N(C)[C@@H]1CCN(C#N)C1 [TCMDC-138502]
% Inhibition: 39.73%

Fc1cccc(Nc2nc(NCCc3ccc(Cl)cc3)nc(Nc3cccc(F)c3)n2)c1 [TCMDC-135141]
% Inhibition: 40.3%

O=S(=O)(NCCN1CCCC1)c1ccc(-c2cccc(CNCc3ccc(F)cc3)c2)cc1F [TCMDC-132275]
% Inhibition: 25.81%

O=C(NCC1CC1)C1CCN(C(c2ccc(Cl)cc2)c2ccc(Cl)cc2)CC1 [TCMDC-135522]
% Inhibition: -2.377%

CN(C)CCn1c(N)c(-c2nc3ccccc3s2)c2nc(C#N)c(C#N)nc21 [TCMDC-124439]
% Inhibition: -7.276%

CCc1cn2c3c(cc(C(=O)N[C@@H](Cc4ccccc4)[C@H](O)CNC4CCOCC4)cc13)N(C)S(=O)(=O)C2 [TCMDC-135394]
% Inhibition: 4.179%

COc1ccc(-c2ccccc2CNc2nc(NCCc3ccc(O)cc3)nc(N3CCNCC3)n2)cc1 [TCMDC-133785]
% Inhibition: 16.29%

N#Cc1ccc(N2CCN(Cc3cccc(-c4ccc(-c5nc6cc(C(F)(F)F)ccc6[nH]5)cc4)c3)CC2)nc1.O=C(O)C(F)(F)F [TCMDC-133112]
% Inhibition: -19.5%

CCNc1cc(C(=O)N[C@@H](Cc2ccccc2)[C@H](O)CNC(C)(C)CSCC(C)C)cc(N2CCCC2=O)c1 [TCMDC-134311]
% Inhibition: 69.93%

COc1cc2c(C3CCN(CC4CCN(C(=O)/C=C/c5ccc(Cl)c(Cl)c5)CC4)CC3)c[nH]c2cn1 [TCMDC-140246]
% Inhibition: -34.41%

CC(C)(C)c1ccc(-c2nc3c(ccc4nc(N)nc(N)c43)[nH]2)cc1 [TCMDC-137984]
% Inhibition: 112.2%

O=C(Nc1cccc(-c2cccc(CN3CCCC3)c2)c1)c1cccc(Cl)c1 [TCMDC-132659]
% Inhibition: 85.38%

O=C(Nc1ccc(C(=O)N2CCN(CCN3CCN(c4cccc(C(F)(F)F)c4)CC3)CC2)cc1)c1ccc(OC(F)(F)F)cc1 [TCMDC-138147]
% Inhibition: -46.71%

Cc1ccc(NC(=O)c2ccc(CN3CCCN(CC4CCCCC4)CC3)cc2)cc1F [TCMDC-136393]
% Inhibition: -36.95%

Fc1ccc(Nc2ccnc3cc(-c4cccc(CN5CCCCC5)c4)ccc23)c(Cl)c1 [TCMDC-138418]
% Inhibition: 24.75%

Cn1cncc1-c1cc2c(Nc3ccc(OCc4ccccc4)cc3)ncnc2cn1 [TCMDC-137188]
% Inhibition: -27.44%

COc1cccc(-c2ccc(O)c(CNCCc3cccc(F)c3)c2)n1 [TCMDC-124645]
% Inhibition: 3.898%

COc1ccc2nc3ccccc3c(NCCN3CCN(C)CC3)c2c1 [TCMDC-138017]
% Inhibition: 69.17%

COCCNCc1ccc(-c2ccccc2CNC2CCN(Cc3ccccc3)CC2)cc1 [TCMDC-140471]
% Inhibition: 43.38%

COc1c(C2CCN(CCCCNC(=O)c3cc(-c4ccc(Cl)cc4)[nH]c3C)CC2)ccc2c1CCCC2 [TCMDC-135270]
% Inhibition: 45.24%

Cc1cccc2[nH]c(-c3cccc(-c4cccc(NC(=O)CC5NC(=O)c6ccccc65)c4)c3)nc12 (stereo not drawn) [TCMDC-137093]
% Inhibition: 12.03%

CCCCCCNC(=O)C1Cc2c([nH]c3ccc(C)cc23)C2(CCN(Cc3ccccc3)CC2)N1 (stereo not drawn) [TCMDC-141091]
% Inhibition: 29.77%
